A selection: hits, their analogues and other compounds. The true share with any hit is near 1.1%.
RXFP1 antag: antagonists of human relaxin receptor RXFP1; Q9HBX9; HEK293-RXFP1, relaxin-stimulated cAMP HTRF, 30 min; hits give low values; activity change, negative = inhibition, % at 57.5 µM; actives 0.59% (n = 350,000); AID 1259400;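 active means activity change of -60% or lower, but not beyond a set lower limit; inconclusive means change between -60% and -40%, or beyond the set limit; inactive means change above -40%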; further: on the % scale 0 is the no-effect control and ±100 the full control effect
S-ASM inh: blocks human secretory acid sphingomyelinase | placental ASM, HMU-PC fluorogenic substrate, 60 min | AID 504937 | Potency, µM (highest dose often 57.5 µM), without a hit: at the top dose activity change, negative = inhibition, actives largely listed as inhibitors | P17405 | actives 0.006% (n = 340,000); further: potency means the concentration at half of the fitted maximal effect
Target sequence (P17405 47-631 limits assumed): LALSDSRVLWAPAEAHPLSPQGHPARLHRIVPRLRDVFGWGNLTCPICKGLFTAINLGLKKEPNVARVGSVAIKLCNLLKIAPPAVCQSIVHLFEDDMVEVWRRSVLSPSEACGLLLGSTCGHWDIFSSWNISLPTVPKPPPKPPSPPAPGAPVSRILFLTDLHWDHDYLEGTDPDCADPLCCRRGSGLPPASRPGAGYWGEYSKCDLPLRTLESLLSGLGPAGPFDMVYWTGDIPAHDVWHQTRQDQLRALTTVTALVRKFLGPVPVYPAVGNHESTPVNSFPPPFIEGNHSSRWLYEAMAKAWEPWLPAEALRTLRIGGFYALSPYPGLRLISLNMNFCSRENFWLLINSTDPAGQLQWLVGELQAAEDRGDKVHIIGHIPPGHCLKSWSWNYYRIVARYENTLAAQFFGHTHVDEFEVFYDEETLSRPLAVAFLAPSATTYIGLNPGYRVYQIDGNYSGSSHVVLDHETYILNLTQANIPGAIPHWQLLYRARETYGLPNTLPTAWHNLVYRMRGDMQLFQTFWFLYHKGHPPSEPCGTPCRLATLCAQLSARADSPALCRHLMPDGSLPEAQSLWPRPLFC
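Fluorescence read-out (Ex 386 nm, Em 447 nm) after stopping the reaction at pH 10. Enzyme: ASM from human placenta; substrate HMU-PC0, 9 uM final; 60 min, 37 °C. Compound preincubation 10 min, ambient temperature.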
a7 integrin act: integrin-mediated muscular dystrophy alleviation activation; alpha7betagal myoblasts, beta-gal FDG fluorescence, 48 h; Potency, µM (doses to about 38.3 µM), for inactives: at the top dose activation, actives largely listed as activators; actives 0.064% (n = 350,000); AID 624291;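 further: potency means the concentration at half of the fitted maximal effect; 100% = response of the positive control SU9516; nearly all actives have a fitted effect of over 60% in size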
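alpha7betagal+/- myoblasts (passage 13, 250/well) treated 48 h at 37C with compounds at 1:260 dilution of DMSO stock. Lysed, then beta-galactosidase activity read as FDG fluorescence (ex 480/em 540) after 30 min, with pre-read for autofluorescence.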
gsp ag: activates gsp, the McCune-Albright syndrome mutation | gsp mutant cells, cAMP HTRF, 30 min | Potency, µM (top dose mostly 76.9 µM), without a hit: top-dose activation (cAMP increase), most hits filed as activators | actives 0.13% (n = 340,000) | AID 624287; active means well fitted activation curve with a large enough effect; inconclusive means small, poorly fitted or top-dose-only effect, or another doubt; inactive means no such curve, though single readings can be large or run the other way; cell line not stated here;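 further: phosphodiesterase inhibitor Ro 20-1724 added with compounds to block cAMP breakdown; potency means the concentration at half of the fitted maximal effect; nearly all actives have a fitted effect of over 60% in size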
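Cells stably selected in G418 were plated at 2000/well, grown 16-24 hr, then given compounds in DMSO with the PDE inhibitor […] (300 uM solution added) for 30 min at 37C; cAMP was read by HTRF.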
gsp antag: gsp mutant antagonism. gsp-mutant cells, cAMP HTRF, 30 min. Potency, µM (titrated, usually from 76.9 µM), inactives show top-dose activity change, negative = inhibition, usual class: inhibitors. actives 0.4% (n = 340,000); calls by dose curve; cell line not stated here;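 further: intracellular cAMP measured with PDE inhibitor Ro 20-1724 present during compound exposure; potency means the concentration at half of the fitted maximal effect; on the % scale 0 is the no-effect control and ±100 the full control effect; nearly all actives have a fitted effect of over 65% in size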
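G418-selected cells were plated in DMEM/10% FBS for 16-24 h at 37C, then treated with compounds plus the PDE inhibitor […] (300 uM solution added) for 30 min at 37C. Intracellular cAMP was measured by HTRF after 30 min lysis at room temperature.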
RXFP1 ag: agonists of human relaxin receptor RXFP1 | HEK293T-RXFP1 cAMP TR-FRET, 30 min; response scale: percent of porcine relaxin response, buffer zero | Potency, µM (top dose mostly 57.5 µM), for the others: top-dose activation, usual class: activators | actives 0.3% (n = 370,000) | AID 2676; further: potency means the concentration at half of the fitted maximal effect; on the % scale 0 is the no-effect control and ±100 the full control effect; nearly all actives have a fitted effect of over 60% in size
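HEK293 cells stably expressing RXFP1, treated 30 min at 37C with compounds plus PDE4 inhibitor Ro 20174; cAMP measured by HTRF TR-FRET. Normalized to buffer and 29 nM porcine relaxin; EC50 by Hill fit.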
Starred values were filed as active, the others as inactive; ? = inconclusive; · = not tested or not shown; [ ] = dose if it differs, or a comment. Unless noted, the call rests on the fitted dose curve; in most records, active means well fitted curve in the direction sought with a large enough effect; inconclusive means small, poorly fitted or top-dose-only effect, or another doubt; inactive means no such curve, though single readings can be large; an effect the other way counts as inactive or inconclusive.

SMILES	RXFP1 antag	S-ASM inh	a7 integrin act	gsp ag	gsp antag	RXFP1 ag
Cc1ccc(C(=O)NCC(=O)OCC(=O)c2ccc(Br)s2)cc1	0.4	5.5%	18.0%	14.1µM*	10.7%	?
Cc1cc(OC(C)C(=O)N(Cc2ccco2)Cc2ccco2)cc(C)c1Cl (centres undefined)	-88.4*	·	·	·	·	-0.2%
COc1ccc(Nc2ncc(C(=O)N3CCN(c4cccc(Cl)c4)CC3)c3ccccc23)cc1	·	·	·	·	·	3.4%
OC[C@@H](O)[C@H](O)[C@H](O)[C@@H](O)CO	-20.2	·	·	·	·	·
Cn1c(=O)n(C)c2cc(N3CCCCC3)c(NC(=O)c3c(F)cccc3F)cc21	-26.6	·	·	·	·	1.4%
CC(=O)c1ccc(-n2c(CCC(=O)O)ccc2-c2ccc(Br)cc2)cc1	2.7	-0.1%	-9.7%	?	0.891µM*	1.5%
CN1C(=O)C2(OCC(COc3ccc(Cl)cc3)O2)c2ccccc21 (centres undefined)	1.1	-3.9%	0.0%	4.4%	35.5µM*	-0.3%
COc1cc(CNC2CCCC2)c(Br)cc1OC1CCCC1	-13.9	0.5%	-36.1%	16.8%[15.4 µM]	4.9%	3.4%
O=C(O)c1ccccc1NC(=O)c1ccccc1Nc1ccccc1	-14.4	18.5%	0.0%	-7.8%	31.6µM*	-0.3%
Cc1ccsc1C(=O)NNC(=O)c1ccc(NS(=O)(=O)c2cccs2)cc1	·	-4.2%	20.6%	-57.8%	11.2µM*	3.3%
O=C(N/N=C/c1cccc(Br)c1)c1ccc(Cn2cc(Br)cn2)o1	?	-12.9%	-38.0%	35.5%[15.4 µM]	35.5µM*	-0.6%
COc1ccc(S(=O)(=O)c2c(O)c3ccc(C(=O)NCc4ccccc4)cc3[nH]c2=O)cc1	3.0	·	·	·	·	0.2%
O=C(C1CCC(CNS(=O)(=O)c2cccc3nsnc23)CC1)N1CC=C(c2ccccc2)CC1 (centres undefined)	·	-6.5%	-29.3%	-14.2%	35.5µM*	0.0%
CCCOc1ccc(CNC(=S)Nc2ccccc2)cc1Cl	-4.7	-1.5%	-7.1%	-8.9%	?	6.2%
COc1ccc(NC(=O)Cc2ccc(Cl)c(Cl)c2)cn1	3.0	-1.3%	-7.3%	5.9%	1.6%	0.8%
O=C(Nc1ccc(N2CCN(C(=O)c3ccccc3)CC2)cc1)c1cc2ccccc2o1	-21.8	40.4%	15.6%	-9.7%	35.5µM*	0.5%
CC1(C)Cc2c(sc3c2c2ncnn2c2nnc(SCC(=O)NCc4ccco4)n32)CO1	5.4	-0.1%	-8.7%	?	5.1%	?
Cc1cccc(CNC(=O)c2cc3cc(S(=O)(=O)N4CCCCC4)ccc3n2C)c1	-3.9	·	·	·	·	-1.6%
O=[N+]([O-])c1cc(/C=N/O)ccc1Sc1ccccc1	-60.1*	-12.1%	4.8%	8.9%	6.7%	0.7%
CC12CCC(=O)N1C(C(=O)N1CCN(S(=O)(=O)c3ccccc3F)CC1)CS2 (centres undefined)	14.9	7.4%	-14.5%	-6.1%[15.4 µM]	7.7%	-0.1%
O=C(Nc1cccc(C(=O)N2CCCCC2)c1)c1ccccc1Br	-15.5	-0.1%	-30.2%	?	-2.1%	2.9%
CCOc1ccc(Br)cc1CNCCSc1nnnn1-c1ccccc1	-19.5	·	·	·	·	1.5%
O=C1NC(c2ccccc2)(c2ccccc2)C(=O)N1COP(=O)(O)O	-8.6	·	·	·	·	·
O=[N+]([O-])c1ccc(N/N=C/c2sc(N3CCOCC3)nc2-c2ccccc2)c(S(=O)(=O)Nc2ccc(Cl)cc2)c1	-5.9	-20.9%	0.0%	?	-25.4%	4.8%
Fc1ccc(-n2nnnc2-c2cnc(-c3cccs3)nc2C(F)(F)F)cc1	?	-9.2%	-55.4%	-41.9%	?	-1.8%
CN(C)S(=O)(=O)c1ccc(-c2csc(N/N=C/c3ccco3)n2)cc1	-71.6*	-8.5%	1.3%	-20.0%[15.4 µM]	31.6µM*	-0.3%
Cc1ccc(S(=O)(=O)c2nc(-c3ccco3)oc2N2CCC(C)CC2)cc1	-62.6*	·	10.8%	-4.7%[15.4 µM]	-5.4%	-3.9%

Bioassay records (PubChem)
